Test results: PubChem BioAssay (NCI)
Compounds without any hit were thinned out: in the full panel of roughly 83,000, 20% have a hit.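 The endpoint reported here, percent growth, reads 100 for growth as untreated, 0 for no net growth and -100 for all cells dead.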 The source made the active and inactive calls. Rule for the calls: active = growth percent below 10; inactive = the rest.

System: HL-60(TB) leukemia
Assay: NCI-60 one-dose screen, 48 h (100 = growth as untreated, 0 = no growth, -100 = all killed)
Settings: 10 µM unless noted

| Compound | growth |
| --- | --- |
| Cc1c(C(=O)Nc2nc3ccccc3[nH]2)cnn1-c1ccccn1 | 58.5% (inactive) |
| Cc1ccc(C2CC(c3cccc(Nc4ccncc4)c3)=Nc3c(N)nc(N)nc3N2)cc1 (stereo not given) | 33.7% (inactive) |
| C=C1C(=O)O[C@H]2[C@H]1CC/C(C=Nc1c(N)cc(C(F)(F)F)cc1C(F)(F)F)=C\CC[C@@]1(C)O[C@@H]21 | -24.9% (active) |
| [O-][n+]1c(Cl)cc(Cl)c2ccccc21 | 84.9% (inactive) |
| Cc1cc(N2CCOCC2)nc(NCc2cc(Nc3ccnc4cc(Cl)ccc34)ccc2F)n1 | -54.2% (active) |
| Cc1c2cccnc2c(C)c2c1c1cc(CO)ccc1n2C | 31% (inactive) |
| O=CNc1cc(Cl)cc(Cl)c1 | 93.2% (inactive) |
| c1cncc(-c2csc(-c3c[nH]c4ccccc34)n2)c1 | 91.9% (inactive) |
| Cc1cc(=O)[nH]c(NN=C2CCCC2)n1 | 94.6% (inactive) |
| NC(=N\N=C/c1cccc([N+](=O)[O-])c1)/C(N)=N\N=C/c1cccc([N+](=O)[O-])c1 | 104% (inactive) |
| Cc1cc(O)ccc1O | -14.1% (active) |
| Nc1cc2c3c(cccc3c1)C(=O)N(CCN1CCCC1)C2=O | 1.24% (active) |
| O=C(/C=C/C12c3ccccc3C(c3ccccc31)C1C(=O)N(c3ccccc3)C(=O)C12)c1ccccc1 (stereo not given) | 10.5% (inactive) |
| COc1ccccc1S(=O)(=O)Nc1ccc2c3c(cc(-c4cnn(C5CC5)c4)nc13)C(=O)N2C | -10% (active) |
| O=C(c1ccncc1)N1N=C(c2ccc(Cl)cc2)C[C@H]1c1cn(-c2ccccc2)nc1-c1ccccc1 | 107% (inactive) |
| CN(C)c1ccc2cc(-c3cc4c(oc3=O)-c3ccccc3OC4O)c(=O)oc2c1 (stereo not given) | -66.5% (active) |
| COc1cc2c(-c3nc4cc(Cl)c(F)cc4s3)cc(=O)oc2c(C)c1OC | -56.2% (active) |
| O=[N+]([O-])c1ccc(O)c(-c2nc3ccccc3s2)c1 | 52.8% (inactive) |
| COc1cc(CCn2nnc3c(NCCCCO)ncnc32)cc(OC)c1 | 133% (inactive) |
| O=C(Nc1ncc(Cc2ccccc2)s1)c1cc(-c2ccccc2)nc2ccccc12 | 99.2% (inactive) |

| Compound | growth |
| --- | --- |
| O=C(O)CSCc1nc2ccccc2[nH]1 | 136% (inactive) |
| CCCCCCCC/C=C\CCCCCCCCOc1ccccc1CC(=O)NCC[N+](C)(C)C | 67% (inactive) |
| CSc1ccc2c3c(n(CCCn4ccnc4)c(=O)c2c1)-c1ccccc1C3=O | 15.5% (inactive) |
| CCOC(=O)c1c(C)c(C(=O)OCC)n(C)c1C | 85.9% (inactive) |
| Cc1ccccc1-n1c(C)nc2cc(NC(=O)c3ccc(Cl)cc3)ccc2c1=O | 64.5% (inactive) |
| Cc1c(C(=O)N[C@H](CO)Cc2ccccc2)[nH]c2ccc(Cl)cc2c1=O | 99.7% (inactive) |
| CN(C)c1nc(N)c(N=O)c(N)n1 | 106% (inactive) |
| CCOC(=O)Nc1nccs1 | 100% (inactive) |
| Cc1cccc(CNc2c3ccccc3nc3ccccc23)c1 | 12.5% (inactive) |
| O=C(Cc1ccccc1Nc1c(Cl)cccc1Cl)NN1C(=O)/C(=C/c2ccc(Br)cc2)SC1=S | 101% (inactive) |
| O=C(O)/C=C\C(=O)N1C/C(=C\c2ccccc2Cl)C(=O)/C(=C/c2ccccc2Cl)C1 | -3.51% (active) |
| O=C(Nc1ccccc1Cl)c1c[nH]c(=O)c(-c2ccc(N3CCCOC4(CC4)C3)cc2)c1 | 28.3% (inactive) |
| COc1ccc(-c2nnc(SCC(=O)Nc3ccc(C(=O)/C=C/c4cc(OC)c(OC)c(OC)c4)cc3)n2-c2ccccc2)cc1OC | 46.1% [100 µM] (inactive) |
| CCOC(=O)C1=C(C)NC(SCc2cc(=O)oc3ccc(F)cc23)=N[C@@H]1c1cccc2ccccc12 | 78.4% (inactive) |
| Nc1nc(-c2ccc(F)cc2)cc(-c2cnn(-c3ccccc3)n2)n1 | 101% (inactive) |
| Cc1ccc(/C=C/C(=O)c2ccc(-n3cc(CN4CCN(c5cc6c(cc5F)c(=O)c(C(=O)O)cn6C5CC5)CC4)nn3)cc2)cc1 | 98.8% (inactive) |
| COC(=O)C(C(C[N+](=O)[O-])c1ccccc1)=P(c1ccccc1)(c1ccccc1)c1ccccc1 (stereo not given) | 80.5% (inactive) |
| NC(=O)CSc1nc(-c2ccc(F)cc2)cc(-c2ccco2)n1 | 108% (inactive) |
| N#CC1c2ccccc2-c2ccccc2N1C(=O)c1ccccc1 (stereo not given) | 21.6% (inactive) |
| C=C1C(=O)O[C@H]2[C@H]1CC/C(COC(=O)NCc1ccc(Cn3c(=O)sn(CCCl)c3=O)cc1)=C\CC[C@@]1(C)O[C@@H]21 | -21.4% (active) |
